Our source for the morphology score and SARS-CoV-2 infection rate values is the supplement of paper PMC13380429.

Molecules are shown by their SMILES. Where a name gives a salt, the structure may show the parent alone.

Assay [1] has as its system Vero E6 infected with SARS-CoV-2. Briefly: morphology score (similarity to uninfected cells); higher = more like uninfected cells. Conditions: 24 h.
Assay [2] has the same test system. Briefly: SARS-CoV-2 infection rate relative to infected DMSO; higher = more infection, active = 60 or less. Conditions: 24 h.

`CCc1ccc(C2=CC(C)(C)Sc3ccc(C#Cc4ccc(C(=O)O)cc4)cc32)cc1` (10 µM) yielded a morphology score in assay [1] of -0.0119. For the same compound, the SARS-CoV-2 infection rate in assay [2] is 111% (inactive).

`CCCN(CCC)S(=O)(=O)c1ccc(C(=O)O)cc1` [probenecid] (10 µM) returned a morphology score in assay [1] of -0.0854. For the same compound, the SARS-CoV-2 infection rate in assay [2] was 106% (inactive).

In turn, `COC(=O)[C@@]12OC[C@]34[C@H]([C@@H](O)[C@@H]1O)[C@@]1(C)CC(=O)C(O)=C(C)[C@@H]1C[C@H]3OC(=O)[C@H](OC(=O)/C=C(\C)C(C)C)[C@@H]24` [bruceantin] (0.833333 µM) had a morphology score in assay [1] of -0.0265. Moreover, in assay [2], the SARS-CoV-2 infection rate was 109% (inactive).

Consider `CCCCCCN(CCCCCC)C(=O)Cc1c(-c2ccc(Cl)cc2)[nH]c2ccc(Cl)cc12` (10 µM), for which the morphology score in assay [1] was -0.00824. For the same compound, the SARS-CoV-2 infection rate in assay [2] is 103% (inactive).

In the case of `COc1cc(C(=O)NS(=O)(=O)c2ccccc2C)ccc1Cc1cn(C)c2ccc(NC(=O)OC3CCCC3)cc12` [zafirlukast] (10 µM), in assay [1], the morphology score is 0.282. The SARS-CoV-2 infection rate in assay [2] is 105% (inactive).

Compound `CC1=C(C(=O)Nc2cc3cn[nH]c3cc2F)C(c2ccc(C(F)(F)F)cc2)CC(=O)N1` (stereo not drawn) (10 µM) yielded a morphology score in assay [1] of 0.426. In assay [2], the SARS-CoV-2 infection rate was 99% (inactive).

In assay [1], `CCOCc1cc(OC)c(-c2ccc(C[C@H](NC(=O)c3c(F)cccc3F)C(=O)O)cc2)c(OC)c1` [firategrast] (10 µM) yielded a morphology score of -0.05. In assay [2], the SARS-CoV-2 infection rate was 105% (inactive).

In assay [1], `Cc1cc(C)cc(OCC2CNC(=O)O2)c1` (stereo not drawn) [metaxalone] (10 µM) showed a morphology score of 0.134. Also, in assay [2], the SARS-CoV-2 infection rate was 97% (inactive).

Turning to `CC1=C(C(=O)O)N2C(=O)[C@@H](NC(=O)[C@H](N)c3ccccc3)[C@H]2SC1` [cephalexin] (10 µM), the morphology score in assay [1] stood at 0.0139. Further, the SARS-CoV-2 infection rate in assay [2] was 112% (inactive).

Consider `O=C(O)c1ccc2nc(-c3cc(Cl)cc(Cl)c3)oc2c1` [tafamidis-meglumine] (10 µM), for which the morphology score in assay [1] was found to be 0.242. Further, the SARS-CoV-2 infection rate in assay [2] was 90.5% (inactive).

`C[C@H]1C[C@@H]2[C@H]([C@@H](O)C[C@@]3(C)[C@H]2CC[C@]3(O)C(=O)COC(=O)CCC(=O)O)[C@@]2(C)C=CC(=O)C=C12` [methylprednisolone-sodium-succinate] (10 µM): the morphology score in assay [1] was -0.0168. In addition, in assay [2], the SARS-CoV-2 infection rate is 102% (inactive).

As to `CCCCCCCCCCCCCCCC(=O)OC[C@H](COP(=O)([O-])OCC[N+](C)(C)C)OC(=O)CCCCCCCCCCCCCCC` [colfosceril-palmitate] (10 µM), the morphology score in assay [1] amounted to 0.152. Further, the SARS-CoV-2 infection rate in assay [2] is 103% (inactive).

On to `Cc1cccc(C)c1OCC(=O)N[C@@H](Cc1ccccc1)[C@@H](O)C[C@H](Cc1ccccc1)NC(=O)[C@H](C(C)C)N1CCCNC1=O` [Lopinavir] (10 µM), for which, in assay [1], the morphology score was 0.184. The SARS-CoV-2 infection rate in assay [2] was 82% (inactive).

Consider `CC(C)N1CCN(c2ccc(OCC3COC(Cn4cncn4)(c4ccc(Cl)cc4Cl)O3)cc2)CC1` (stereo not drawn) [terconazole] (0.833333 µM), for which the morphology score in assay [1] was -0.0821. Besides, the SARS-CoV-2 infection rate in assay [2] is 106% (inactive).

For the compound `CCOC(=O)[N-]c1c[n+](N2CCOCC2)no1` [molsidomine] (10 µM), in assay [1], the morphology score worked out at 0.0533. Further, the SARS-CoV-2 infection rate in assay [2] is 102% (inactive).

Compound `CN(C)CCOc1ccc(/C(=C(/CCCl)c2ccccc2)c2ccccc2)cc1` [Toremifene citrate] (10 µM) had a morphology score in assay [1] of 0.422. Further, in assay [2], the SARS-CoV-2 infection rate is 77% (inactive).

Compound `CC(=O)c1cc2c(o1)C(=O)c1ccccc1C2=O` [napabucasin] (0.833333 µM) displayed a morphology score in assay [1] of 0.309. Besides, the SARS-CoV-2 infection rate in assay [2] was 89% (inactive).

In assay [1], `COC(=O)C1=C(C)NC(C)=C(C(=O)NCCCN2CCC(c3ccccc3)(c3ccccc3)CC2)C1c1ccc([N+](=O)[O-])cc1` (stereo not drawn) (0.833333 µM) registered a morphology score of 0.212. Moreover, in assay [2], the SARS-CoV-2 infection rate was 98.5% (inactive).

As to `Oc1ccc(C(O)CNCCCCCCNCC(O)c2ccc(O)c(O)c2)cc1O` (stereo not drawn) [hexoprenaline] (10 µM), in assay [1], the morphology score came to 0.0624. The SARS-CoV-2 infection rate in assay [2] is 116% (inactive).

For the compound `CN(C)CCOc1ccc(-c2nc(-c3ccncc3)c(-c3ccc4c(c3)CC/C4=N\O)[nH]2)cc1` (10 µM), the morphology score in assay [1] was -0.0571. Also, the SARS-CoV-2 infection rate in assay [2] is 96% (inactive).

Turning to `COC[C@H]1OC(=O)c2coc3c2[C@@]1(C)C1=C(C3=O)[C@@H]2CCC(=O)[C@@]2(C)C[C@H]1OC(C)=O` [wortmannin] (0.833333 µM), the morphology score in assay [1] worked out at 0.26. Further, in assay [2], the SARS-CoV-2 infection rate was 79.5% (inactive).

For the compound `CCc1cc2c(c(CC)n1)CCC(=O)N2Cc1ccc(-c2ccccc2-c2nnn[nH]2)cc1` (10 µM), the morphology score in assay [1] amounted to 0.264. For the same compound, the SARS-CoV-2 infection rate in assay [2] is 98.5% (inactive).

In turn, `CC(C)(C)C[C@@H]1N[C@@H](C(=O)N[C@H]2CC[C@H](O)CC2)[C@H](c2cccc(Cl)c2F)[C@]12C(=O)Nc1cc(Cl)ccc12` (10 µM) displayed a morphology score in assay [1] of -0.042. The SARS-CoV-2 infection rate in assay [2] was 113% (inactive).

Compound `COc1ccc(/C=C2\CCCN=C2c2cccnc2)c(OC)c1` (10 µM) returned a morphology score in assay [1] of 0.517. In addition, the SARS-CoV-2 infection rate in assay [2] is 87% (inactive).
